The campaign covered roughly 220,000 compounds. About 2,400 (1.1%) were called active. Another 7% or so got no clear call; they are omitted. The call rests on the fitted dose curve; in most records, active means well fitted inhibition curve with a large enough effect; inconclusive means small, poorly fitted or top-dose-only effect, or effect the other way; inactive means no such curve, though single readings can be large or run the other way. The entries come from a sample that favours actives as a whole.
Experiment: qHTS Multiplex Assay to Identify Dual Action Probes in a Cell Model of Huntington: Aggregate Formation (GFP); further: nearly all actives have a fitted effect of over 60% in size
Conditions: PC12 HttQ103-GFP aggregates, Acumen cytometry, 40 h; series mostly up to 9.22 µM; activity change, negative = inhibition: at the top concentration
Outline: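 PC12/HTTQ103-GFP, ecdysone-inducible; teb 100 nM; cpd qHTS titration; GFP aggregates read on laser cytometer, Ex 488/Em 500-530 nm.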
On the % scale 0 is the no-effect control and ±100 the full control effect; potency means the concentration at half of the fitted maximal effect.

Activity change, negative = inhibition, inactive:
Cn1cc(S(=O)(=O)NC(c2ccccc2)c2ccccc2)c(=O)n(C)c1=O 25.8%
O=C1CC(Cc2ccc(Cl)cc2)C(=O)N1c1cc(Cl)ccn1 (stereo unspecified) 6.88%
COCCOCCn1cnc2ccccc21 -19.1% [at 46.1 µM]
CCc1ccc(NC(=O)N2CCN(c3ccccc3)CC2)cc1 6.28% [at 46.1 µM]
COCCNC(=O)c1ccccc1-c1nc(-c2ccccc2Cl)no1 8.12% [at 46.1 µM]
COc1cccc(NC(=O)CN(C)S(=O)(=O)c2ccc(C)cc2)c1 28% [at 46.1 µM]
CCN(CC)C(=O)c1sc(NC(=O)c2ccco2)c(C#N)c1C -5.71% [at 46.1 µM]
O=C(Nc1ccc(N2CCN(C(=O)c3ccccc3)CC2)c(Cl)c1)c1ncn[nH]1 -29.1%
COC(=O)c1sccc1NN1C(=O)c2ccccc2C1=O -15.1%
CN(Cc1nc(-c2cnccn2)no1)Cc1n[nH]c2c1CCCCC2 3.15%
COC(=O)c1ccc(COc2ccc(/C=N/NC(=O)C(=O)Nc3ccc(OC)cc3)cc2OC)o1 8.14%
O=C(Nc1ccc(S(=O)(=O)Nc2nccs2)cc1)c1cc(=O)[nH]c2ccccc12 -14.5%
CC(C)(C)c1cc(C(=O)NN)n(Cc2ccc(Cl)cc2Cl)n1 -29.8%
CCC(=O)N1CCCc2ccccc21 -7.24%
Cc1ccc(NC(=O)C/C(N)=N/O)cc1Cl -5.66%
O=S(=O)(Nc1ccccc1N1CCOCC1)c1ccc(Cl)s1 -24.5% [at 46.1 µM]
COc1ccc(-c2csc(NC3OC(=O)c4ccccc43)n2)cc1 (stereo unspecified) -6.69%
O=C(CC(=O)Nc1ccc(Cl)c(Cl)c1)N/N=C/c1ccc(O)cc1 -2.59% [at 46.1 µM]
CCOC(=O)c1sc(NC(=O)CSc2ncccn2)c(C#N)c1C -1.2% [at 46.1 µM]
Fc1ccccc1/C=N/n1c(-c2cccnc2)n[nH]c1=S -12.6%
O=C(Nc1ccc(N2CCOCC2)nc1)c1c(F)cccc1F 10.4%
Cc1nc(=O)c(-c2ccccc2)c(C)n1-c1ccc(Br)cc1 8.99%
CC(=O)NCC(O)c1ccc([N+](=O)[O-])cc1 (stereo unspecified) -18.6%
Oc1ccc(Cl)c2c1CCC2 3.24% [at 46.1 µM]
O=C(CCCN1C(=O)/C(=C\c2ccco2)SC1=S)Nc1cccc2ccccc12 24.3%
COc1ccc(Cl)cc1C(=O)NNC(=O)c1nc2nc(C)cc(C)n2n1 16.4%
Cc1c(NC(=O)CN2C(=O)C(=O)N(Cc3ccccc3)C2=O)c(=O)n(-c2ccccc2)n1C 0.334%
CN1/C(=C\C(=O)c2cccnc2Cl)C(C)(C)c2ccccc21 -10.9% [at 46.1 µM]
O=C(Nc1nnc(COc2ccccc2)s1)Nc1ccccc1F -6.11%
Cc1ccc(N2C(=O)CN=C2Nc2nc(C)cc(C)n2)cc1 8.49%
Nc1ccc(C(=O)Nc2ccccc2N)cc1 2.49% [at 46.1 µM]
c1ccc(Cc2cc[n+](Cc3ccccc3)cc2)cc1 -10.7%
O=S(=O)(c1ccc(F)cc1)N1CC=C(c2ccccc2)CC1 -11.9%
O=C1CCCC(O)=C1N=Nc1ccc(S(=O)(=O)N2CCOCC2)cc1 -29.6%
O=C(NCCCN1CCOCC1)c1ccc(N2CCCC2)c([N+](=O)[O-])c1 3.94%
O=C1CC2(CC(c3ccc(Cl)cc3)=NO2)C(=O)N1c1ccccc1 (stereo unspecified) -18.5%
Fc1ccc(-c2csc(-c3ccc(C4SCCS4)cc3)n2)cc1F -8.2%
O=C(CCCN1C(=O)/C(=C\c2ccccc2)SC1=S)Nc1ccccc1O 22.3%
CC(C)(C)C(=O)NNC(=O)c1ccc(Oc2cc(Cl)cc(Cl)c2)o1 -4.94%
Cc1cc(Cl)ccc1NNC(=O)c1snnc1C 3.92%
COc1ccc(Cc2cc(-c3ccc(F)cc3)n[nH]c2=O)cc1 -2.71%
CCOc1ccc(NC(=O)c2ccccc2NS(C)(=O)=O)cc1 20.3%
Cc1cc(Cl)c(S(=O)(=O)NCC2CCCO2)cc1OCC(N)=O (stereo unspecified) -10.1% [at 46.1 µM]
COc1ccc(OCCC(=O)c2ccc(OC)cc2)cc1 18.6%
Cc1ccc(-c2c[n+](=O)c3c(n2[O-])CCC3)cc1 -12.9%

Potency, active:
Clc1ccc2c(c1)C1=C(C(c3ccncc3)O2)C(c2ccc(Br)cc2)n2ncnc2N1 (stereo unspecified) 12.6 µM
CCOC(=O)c1c(-c2ccc(C)cc2C)csc1NC(=O)CSc1nnnn1C 11.2 µM
Cc1ccccc1NCC(=O)N/N=C\c1ccc([N+](=O)[O-])s1 11.2 µM
CCCCNc1nc2c(c(=O)n(C)c(=O)n2C)n1Cc1cccc(OC)c1 7.08 µM
CCCc1ccc(-c2c(C)sc(NC(=O)c3ccnn3C)c2C#N)cc1 7.08 µM
CCc1cc2c(N3CCN(c4nnc(CC)s4)CC3)ncnc2s1 17.8 µM
Cc1nc2c(-c3ccccc3)c(C)[nH]n2c(=O)c1Cl 10 µM
O=C(NC(Nc1nc2ccc([N+](=O)[O-])cc2s1)(C(F)(F)F)C(F)(F)F)c1ccccc1 0.126 µM
Cc1ccc2c(c1)c1ncnc(N3CCc4ccccc4C3)c1n2C 11.2 µM
CCCCCCc1cc2cc(-c3nnc(-c4ccccc4)o3)c(=O)oc2cc1O 5.01 µM
CC(Oc1ccc2ccccc2c1)C(=O)NNC(=S)NC(=O)c1ccco1 (stereo unspecified) 11.2 µM

— PubChem BioAssay AID1688 (National Center for Advancing Translational Sciences (NCATS), 2009)
